This is an account of results in PubChem BioAssay (EPA / NIEHS).

The subject of experiment [1] is Sodium/Iodide Symporter (NIS), SLC5A5 (gene 6528). Put plainly: CPHEA_Stoker_NIS_Inhibition_RAIU: CPHEA's Radioactive Iodide Uptake (RAIU) Assay for Sodium/Iodide Symporter (NIS) Inhibition, Stoker and Laws Labs (AID 2283841). The procedure, abridged:
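Iodide uptake read as CPM of intracellular 125I (final 329 pM) after 2 h room-temperature exposure in HEPES-buffered HBSS, pH 7.4. Human NIS-expressing HEK293T cells; six concentrations 0.001–100 uM, 0.5% DMSO, normalised to DMSO wells.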

A short description of experiment [2]: CPHEA_Stoker_NIS_Cytotoxicity: Cytotoxicity Assessment for CPHEA's Radioactive Iodide Uptake (RAIU) Assay for Sodium/Iodide Symporter (NIS) Inhibition, Stoker and Laws Labs (AID 2283897). In short, it runs like this:
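CellTiter-Glo ATP luminescence gauged viability in HEK293T cells expressing human NIS after 2 h chemical exposure. Concentrations ran 0.001–100 uM in 0.5% DMSO; DMSO served as baseline for the loss-of-signal fit.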

Experiment [3] deals with Peroxisome proliferator-activated receptor gamma (Homo sapiens) (UniProt P37231). In words: ATG_hPPARg_XSP2: Attagene TRANS-FACTORIAL Multi-Species (XSP2) HepG2 Assay for human Peroxisome Proliferator-activated Receptor gamma (PPARg) (AID 2283829).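 Note: actives raise reporter mRNA above DMSO so AC50 reflects PPARg activation.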 The procedure, abridged: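 HepG2 cells transiently transfected with multiplexed GAL4-UAS reporter units for chimeric NR-Gal4 receptors, dosed 24 h. Reporter mRNA quantified by RT-PCR, 6-FAM labeling, HpaI digestion and capillary electrophoresis; gain-of-signal fitted against DMSO baseline.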
Sequence of Peroxisome proliferator-activated receptor gamma (Homo sapiens) (P37231 whole entry, looked up, the tested form may be a part): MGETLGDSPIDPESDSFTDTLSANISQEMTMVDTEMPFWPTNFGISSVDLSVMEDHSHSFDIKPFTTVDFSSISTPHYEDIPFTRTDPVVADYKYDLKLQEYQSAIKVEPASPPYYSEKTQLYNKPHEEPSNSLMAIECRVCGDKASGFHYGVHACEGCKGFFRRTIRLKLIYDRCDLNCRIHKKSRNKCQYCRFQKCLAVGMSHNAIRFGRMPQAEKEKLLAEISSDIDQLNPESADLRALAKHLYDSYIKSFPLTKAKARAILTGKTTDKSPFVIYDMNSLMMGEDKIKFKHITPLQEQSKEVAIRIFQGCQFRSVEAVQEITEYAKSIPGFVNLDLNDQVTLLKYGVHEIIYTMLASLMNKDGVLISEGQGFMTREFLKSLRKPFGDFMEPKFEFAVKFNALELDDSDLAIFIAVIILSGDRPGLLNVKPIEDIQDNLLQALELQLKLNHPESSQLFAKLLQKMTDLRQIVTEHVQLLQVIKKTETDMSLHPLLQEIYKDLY

In experiment [4] the target is mouse Peroxisome Proliferator-activated Receptor gamma (PPARg), Pparg (gene 19016) (UniProt P37238). In words: ATG_mPPARg_XSP2: Attagene TRANS-FACTORIAL Multi-Species (XSP2) HepG2 Assay for mouse Peroxisome Proliferator-activated Receptor gamma (PPARg) (AID 2283830).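 Note: hits are gains in reporter mRNA above DMSO so AC50 marks activation.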 In short, it runs like this: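 Multiplexed TRANS reporter readout: after 24 h chemical exposure of transfected HepG2 cells (with 3 nM 6-alpha-fluorotestosterone, 1.5 nM norgestrel present), RNA reverse-transcribed, amplified, 6-FAM-labelled and resolved by capillary electrophoresis; mouse PPARg-Gal4 induction scored against DMSO.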
Sequence of mouse Peroxisome Proliferator-activated Receptor gamma (PPARg), Pparg (gene 19016) (P37238 whole entry, looked up, the tested form may be a part): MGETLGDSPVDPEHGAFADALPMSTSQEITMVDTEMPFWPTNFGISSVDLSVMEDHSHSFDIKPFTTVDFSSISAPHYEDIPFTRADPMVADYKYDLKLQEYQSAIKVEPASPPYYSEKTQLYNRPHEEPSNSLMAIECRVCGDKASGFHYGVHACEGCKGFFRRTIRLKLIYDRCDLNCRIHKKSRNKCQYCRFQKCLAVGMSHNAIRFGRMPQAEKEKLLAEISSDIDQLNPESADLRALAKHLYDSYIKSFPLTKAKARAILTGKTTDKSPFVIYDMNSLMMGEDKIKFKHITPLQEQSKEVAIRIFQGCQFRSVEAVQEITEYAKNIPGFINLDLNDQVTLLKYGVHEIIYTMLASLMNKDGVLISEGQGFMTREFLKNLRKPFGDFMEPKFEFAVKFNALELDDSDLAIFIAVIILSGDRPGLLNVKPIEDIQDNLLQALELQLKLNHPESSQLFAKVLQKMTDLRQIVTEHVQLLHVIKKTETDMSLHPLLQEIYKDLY

Experiment [5] has as its target Nuclear receptor subfamily 1 group I member 2 (Mus musculus) (UniProt O54915). Put plainly: ATG_mPXR_XSP2: Attagene TRANS-FACTORIAL Multi-Species (XSP1) HepG2 Assay for mouse Pregnane X Receptor (PXR) (AID 2283831). In short, it runs like this:
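HepG2 cells transiently transfected with GAL4-UAS reporter units expressing chimeric NR-GAL4 proteins; reporter mRNA measured 24 h after dosing by RT-PCR with 6-FAM labelling and capillary electrophoresis, gain of signal relative to DMSO.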

Experiment [6] deals with zebrafish Thyroid Hormone Receptor alpha (TRa), thraa (gene 30670) (UniProt Q98867). Put plainly: ATG_zfTRa_XSP2: Attagene TRANS-FACTORIAL Multi-Species (XSP1) HepG2 Assay for zebrafish Thyroid Hormone Receptor alpha (TRa) (AID 2283832).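 Note: actives raise zebrafish TRa-Gal4 reporter transcript above DMSO baseline.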 The procedure, abridged: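 Chimeric zebrafish TRa-Gal4 activity read in transfected human HepG2 as GAL4-UAS reporter transcripts, 24 h post-dose, via RT-PCR with labeled primer extension and capillary electrophoresis. Medium also carries 3 nM 6-alpha-fluorotestosterone and 1.5 nM norgestrel; DMSO baseline.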
Sequence of zebrafish Thyroid Hormone Receptor alpha (TRa), thraa (gene 30670) (Q98867 whole entry, looked up, the tested form may be a part): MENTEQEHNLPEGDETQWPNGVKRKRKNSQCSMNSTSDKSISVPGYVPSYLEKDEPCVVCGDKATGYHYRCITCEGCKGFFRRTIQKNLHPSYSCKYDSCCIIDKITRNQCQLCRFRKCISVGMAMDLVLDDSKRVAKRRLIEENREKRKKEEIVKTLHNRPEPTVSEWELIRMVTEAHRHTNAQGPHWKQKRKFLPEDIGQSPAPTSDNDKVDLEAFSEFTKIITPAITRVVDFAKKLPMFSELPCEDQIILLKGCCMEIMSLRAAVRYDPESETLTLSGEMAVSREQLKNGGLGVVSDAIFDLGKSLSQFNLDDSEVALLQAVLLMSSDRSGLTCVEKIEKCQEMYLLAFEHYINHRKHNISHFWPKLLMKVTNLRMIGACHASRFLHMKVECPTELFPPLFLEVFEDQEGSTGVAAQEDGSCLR

The test system of experiment [7] is zebrafish Peroxisome Proliferator-activated Receptor gamma (PPARg), gene 557037. In words: ATG_zfPPARg_XSP2: Attagene TRANS-FACTORIAL Multi-Species (XSP2) HepG2 Assay for zebrafish Peroxisome Proliferator-activated Receptor gamma (PPARg) (AID 2283833).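 Note: actives increase reporter signal over DMSO so AC50 reflects activation.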 The procedure, abridged:
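HepG2 cells transiently transfected with GAL4-UAS reporter units expressing a zebrafish PPARg–GAL4 chimera; compound exposure 24 h. Reporter mRNA quantified by RT-PCR with fluorescent labelling and capillary electrophoresis; gain of signal fitted relative to DMSO baseline.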

Experiment [8] concerns turtle Thyroid Hormone Receptor, alpha (TRa), gene 101949057. Put plainly: ATG_trTRa_XSP2: Attagene TRANS-FACTORIAL Multi-Species (XSP1) HepG2 Assay for turtle Thyroid Hormone Receptor, alpha (TRa) (AID 2283834).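 Note: hits raise reporter mRNA over the DMSO baseline so AC50 marks activators.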 The procedure, abridged:
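HepG2 cells transiently transfected with multiplexed GAL4-UAS reporter units expressing chimeric NR-Gal4 proteins were dosed for 24 hours. Reporter mRNA was quantified by RT-PCR with 6-FAM labelling and capillary electrophoresis, gain of signal scored against DMSO.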

The nature of experiment [9]: ATG_M_61_XSP2: Attagene TRANS-FACTORIAL Multi-Species (XSP2) HepG2 Assay for M61 Transcription Factor (Internal Marker) (AID 2283835; active = hit-call score of the fitted dose curve at least 0.9, where 1 is the maximum; inactive = score below 0.9;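 note: reporter mRNA of an internal background marker read by RT-PCR and capillary electrophoresis; active means a rise in signal above the DMSO baseline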). The procedure, abridged: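 Transient MRTU transfection of human HepG2; 24 h chemical dosing with 3 nM 6-alpha-fluorotestosterone + 1.5 nM norgestrel added for AR stimulation. RNA isolated, RT, PCR, FAM-labelled, HpaI cut, CE read. Positive direction vs DMSO.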

Experiment [10] concerns the target zebrafish Thyroid Hormone Receptor beta (TRb), thrb (gene 30607) (UniProt Q9PVE4). In words: ATG_zfTRb_XSP2: Attagene TRANS-FACTORIAL Multi-Species (XSP1) HepG2 Assay for zebrafish Thyroid Hormone Receptor beta (TRb) (AID 2283836). In short, it runs like this:
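Reporter transcripts measured by RT-PCR, 6-FAM labelling, HpaI digestion and capillary electrophoresis after 24 h chemical exposure. Human HepG2 cells carry an exogenous zebrafish TRb-GAL4 chimera; medium included 3 nM 6-alpha-fluorotestosterone plus 1.5 nM norgestrel.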

The nature of experiment [11]: ATG_XTT_Cytotoxicity_XSP2: Cytotoxicity Assessment in the Attagene TRANS-FACTORIAL Multi-Species (XSP2) HepG2 Assay (AID 2283837). In short, it runs like this: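 XTT-based cell number read-out in human HepG2 liver cells carrying transfected reporter units, measured 24 h after chemical dosing. Activity is signal loss versus DMSO baseline.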
Experiment [12] has as its target human Thyroid hormone Receptor alpha (TRa), THRA (gene 7067) (UniProt P10827). In words: ATG_hTRa_XSP2: Attagene TRANS-FACTORIAL Multi-Species (XSP2) HepG2 Assay for human Thyroid hormone Receptor alpha (TRa) (AID 2283838). In short, it runs like this: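 Reporter transcripts were read by RT-PCR with fluorescent primer extension, HpaI digestion and capillary electrophoresis. These came from HepG2 cells carrying multiplexed TRa-Gal4 TRANS constructs, harvested 24 hours after dosing. The medium also held 6-alpha-fluorotestosterone (3 nM) and norgestrel (1.5 nM), and increases were fitted against DMSO.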

The target in experiment [13] is frog Thyroid hormone Receptor alpha (TRa), thra-a (gene 397942) (UniProt P15204). Put plainly: ATG_frTRa_XSP2: Attagene TRANS-FACTORIAL Multi-Species (XSP2) HepG2 Assay for frog Thyroid hormone Receptor alpha (TRa) (AID 2283839). The procedure, abridged: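 HepG2 cells transiently transfected with multiplexed GAL4-UAS reporter units expressing chimeric frog TRα-Gal4; reporter mRNA read 24 h after dosing by RT-PCR, FAM-labelled primer extension, HpaI digest and capillary electrophoresis. Gain of signal fitted versus DMSO.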
Sequence of frog Thyroid hormone Receptor alpha (TRa), thra-a (gene 397942) (P15204 whole entry, looked up, the tested form may be a part): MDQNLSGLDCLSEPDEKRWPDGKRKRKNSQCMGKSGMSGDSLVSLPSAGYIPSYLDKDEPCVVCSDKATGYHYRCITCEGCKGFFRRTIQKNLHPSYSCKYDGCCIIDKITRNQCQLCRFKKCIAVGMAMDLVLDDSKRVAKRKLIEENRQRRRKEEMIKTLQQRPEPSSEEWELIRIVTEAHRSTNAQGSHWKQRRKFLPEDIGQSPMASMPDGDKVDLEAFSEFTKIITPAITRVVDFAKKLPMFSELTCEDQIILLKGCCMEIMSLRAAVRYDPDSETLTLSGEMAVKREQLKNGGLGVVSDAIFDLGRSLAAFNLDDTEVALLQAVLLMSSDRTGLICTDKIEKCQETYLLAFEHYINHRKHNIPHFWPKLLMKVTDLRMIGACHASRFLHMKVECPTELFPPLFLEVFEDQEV

Experiment [14] has as its target human Thyroid hormone Receptor beta (TRb), THRB (gene 7068) (UniProt P10828). In words: ATG_hTRb_XSP2: Attagene TRANS-FACTORIAL Multi-Species (XSP2) HepG2 Assay for human Thyroid hormone Receptor beta (TRb) (AID 2283840).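 Note: actives raise reporter mRNA so potency reflects agonist-like gain of signal.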 In short, it runs like this:
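HepG2 cells were transiently transfected with GAL4-UAS multiplexed reporter units expressing chimeric NR-Gal4 proteins, dosed 24 h; reporter mRNA was quantified by RT-PCR, fluorescent labeling, HpaI digestion and capillary electrophoresis, fitted for gain of signal versus DMSO.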

Experiment [15] can be described thus: CEETOX_H295R_OHPREG_noMTC: CeeTox H295R High-throughput Steroidogenesis Assay for OH-Pregnenolone (OHPREG), maximum tolerated concentration (MTC) filtered results only (AID 2283912; active = hit-call score of the fitted dose curve at least 0.9, where 1 is the maximum; inactive = score below 0.9). To be noted: actives raise or lower the signal. In short, it runs like this: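 H295R; 10 uM forskolin 48 h pre-stim; test cpd in DMSO (0.1% final) 48 h; media MTBE-extracted, HPLC-MS/MS for OH-pregnenolone; bidirectional fit vs DMSO; no MTC (MTT) filtering.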

Experiment [16] can be described thus: CEETOX_H295R_OHPROG_noMTC: CeeTox H295R High-throughput Steroidogenesis Assay for OH-Progesterone (OHPROG), maximum tolerated concentration (MTC) filtered results only (AID 2283914; active = hit-call score of the fitted dose curve at least 0.9, where 1 is the maximum; inactive = score below 0.9). To be noted: actives raise or lower the signal. In short, it runs like this:
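Medium hormone measured by reverse-phase C18 HPLC with positive electrospray MS/MS after MTBE liquid-liquid extraction. Cells had 48 h forskolin (10 uM) prestimulation, then 48 h chemical dosing. Gain or loss of signal fitted relative to DMSO baseline.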

Experiment [17] is described as follows: CEETOX_H295R_11DCORT_noMTC: CeeTox H295R High-throughput Steroidogenesis Assay for 11-Deoxycortisol (11DCORT), maximum tolerated concentration (MTC) filtered results only (AID 2283911; active = hit-call score of the fitted dose curve at least 0.9, where 1 is the maximum; inactive = score below 0.9). To be noted: actives raise or lower the signal. The procedure, abridged:
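HPLC-MS/MS read-out of 11-deoxycortisol after MTBE extraction of H295R medium. Cells: forskolin 10 uM pre-stimulation 48 h, chemical 48 h, 0.1% DMSO final. Bidirectional fit vs DMSO baseline; no MTC filtering.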

The nature of experiment [18]: CEETOX_H295R_CORTISOL_noMTC: CeeTox H295R High-throughput Steroidogenesis Assay for Cortisol, maximum tolerated concentration (MTC) filtered results only (AID 2283916; active = hit-call score of the fitted dose curve at least 0.9, where 1 is the maximum; inactive = score below 0.9). The conditions noted are these: actives raise or lower the signal. The procedure, abridged:
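H295R human adrenal cells prestimulated 48 h with 10 uM forskolin, then exposed 48 h to chemical in 0.1% DMSO; cortisol in medium quantified by HPLC-MS/MS; bidirectional fit vs DMSO baseline, concentrations not MTT-filtered for MTC.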

The nature of experiment [19]: CEETOX_H295R_CORTIC_noMTC: CeeTox H295R High-throughput Steroidogenesis Assay for Corticosterone (CORTIC), maximum tolerated concentration (MTC) filtered results only (AID 2283917; active = hit-call score of the fitted dose curve at least 0.9, where 1 is the maximum; inactive = score below 0.9). The conditions noted are these: actives raise or lower the signal. The procedure, abridged: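 Corticosterone secreted into the medium was measured by reverse-phase C18 HPLC with tandem MS after MTBE extraction. Cells (H295R) had 48 h forskolin (10 uM) stimulation before 48 h chemical exposure; gain or loss of signal was fitted relative to DMSO.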

Experiment [20] can be described thus: CEETOX_H295R_DOC_noMTC: CeeTox H295R High-throughput Steroidogenesis Assay for DOC, maximum tolerated concentration (MTC) filtered results only (AID 2283918; active = hit-call score of the fitted dose curve at least 0.9, where 1 is the maximum; inactive = score below 0.9). The conditions noted are these: actives raise or lower the signal. The procedure, abridged: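 H295R cells prestimulated 48 h with 10 uM forskolin, then exposed 48 h to chemical in 0.1% DMSO. 11-Deoxycorticosterone in medium measured by MTBE extraction and HPLC-MS/MS; bidirectional fit vs DMSO, no MTC filter.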

Several values for one entry are separate records, joined by “and”; a condition that tells them apart may be missing. Equal values may be shown once. Records with an inconclusive call do not appear. More than one record can exist for a structure, and the calls need not agree. Activity calls are given as the source filed them. Rule for the calls, unless noted: active = hit-call score of the fitted dose curve at least 0.9, where 1 is the maximum; inconclusive = response in the unintended direction; inactive = score below 0.9.

Sequence of Nuclear receptor subfamily 1 group I member 2 (Mus musculus) (O54915 whole entry, looked up, the tested form may be a part): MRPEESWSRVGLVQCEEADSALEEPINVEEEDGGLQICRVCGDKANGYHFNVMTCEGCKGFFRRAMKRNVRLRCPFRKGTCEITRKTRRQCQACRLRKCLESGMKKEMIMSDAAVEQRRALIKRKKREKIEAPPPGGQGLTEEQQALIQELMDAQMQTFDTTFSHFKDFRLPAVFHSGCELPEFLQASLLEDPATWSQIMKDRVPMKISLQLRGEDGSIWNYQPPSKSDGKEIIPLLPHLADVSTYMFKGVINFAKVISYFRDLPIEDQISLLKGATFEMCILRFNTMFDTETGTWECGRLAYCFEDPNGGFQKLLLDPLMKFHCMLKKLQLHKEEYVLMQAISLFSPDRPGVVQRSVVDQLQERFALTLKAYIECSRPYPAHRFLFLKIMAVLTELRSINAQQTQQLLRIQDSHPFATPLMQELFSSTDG
Sequence of zebrafish Thyroid Hormone Receptor beta (TRb), thrb (gene 30607) (Q9PVE4 whole entry, looked up, the tested form may be a part): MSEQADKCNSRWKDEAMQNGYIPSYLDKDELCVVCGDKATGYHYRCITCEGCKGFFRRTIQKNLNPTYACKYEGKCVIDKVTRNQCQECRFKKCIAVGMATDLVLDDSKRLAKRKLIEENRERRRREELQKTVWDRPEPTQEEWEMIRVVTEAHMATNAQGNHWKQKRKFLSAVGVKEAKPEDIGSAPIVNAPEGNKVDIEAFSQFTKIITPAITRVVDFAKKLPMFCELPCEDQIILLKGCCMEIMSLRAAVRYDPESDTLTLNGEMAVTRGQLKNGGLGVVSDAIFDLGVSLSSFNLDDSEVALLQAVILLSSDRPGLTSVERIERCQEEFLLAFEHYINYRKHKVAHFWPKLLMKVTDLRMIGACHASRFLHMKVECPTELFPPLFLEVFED
Sequence of human Thyroid hormone Receptor beta (TRb), THRB (gene 7068) (P10828 whole entry, looked up, the tested form may be a part): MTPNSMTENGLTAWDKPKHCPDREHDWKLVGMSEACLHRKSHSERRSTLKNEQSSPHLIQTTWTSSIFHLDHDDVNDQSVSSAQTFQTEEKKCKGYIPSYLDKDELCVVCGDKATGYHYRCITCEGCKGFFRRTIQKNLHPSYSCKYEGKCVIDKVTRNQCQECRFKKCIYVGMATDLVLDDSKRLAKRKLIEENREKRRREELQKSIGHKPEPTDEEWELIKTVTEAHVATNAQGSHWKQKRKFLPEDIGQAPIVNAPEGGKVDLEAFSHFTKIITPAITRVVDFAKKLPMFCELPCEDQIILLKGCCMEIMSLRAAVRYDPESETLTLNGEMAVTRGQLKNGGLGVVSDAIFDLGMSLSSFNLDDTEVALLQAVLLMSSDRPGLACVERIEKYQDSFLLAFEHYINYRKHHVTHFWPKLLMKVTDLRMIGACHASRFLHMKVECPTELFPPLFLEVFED
Sequence of human Thyroid hormone Receptor alpha (TRa), THRA (gene 7067) (P10827 whole entry, looked up, the tested form may be a part): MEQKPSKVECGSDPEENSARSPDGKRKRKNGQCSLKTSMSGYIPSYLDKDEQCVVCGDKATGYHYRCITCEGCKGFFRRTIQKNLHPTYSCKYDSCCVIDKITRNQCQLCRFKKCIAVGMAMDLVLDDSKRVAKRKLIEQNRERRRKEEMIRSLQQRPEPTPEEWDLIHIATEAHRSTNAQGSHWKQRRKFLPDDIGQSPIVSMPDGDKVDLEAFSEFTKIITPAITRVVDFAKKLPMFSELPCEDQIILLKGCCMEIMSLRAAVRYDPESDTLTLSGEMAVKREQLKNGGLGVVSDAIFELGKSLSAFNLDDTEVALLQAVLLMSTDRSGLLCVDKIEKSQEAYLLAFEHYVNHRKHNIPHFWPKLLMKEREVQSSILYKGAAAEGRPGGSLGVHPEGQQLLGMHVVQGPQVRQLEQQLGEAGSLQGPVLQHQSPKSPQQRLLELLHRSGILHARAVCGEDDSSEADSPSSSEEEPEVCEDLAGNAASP

With `Oc1ccc2c(c1)OC[C@@H](N1CCC(O)(c3ccc(F)cc3)CC1)[C@H]2O`, the result in experiment [1] and in experiment [2] was inactive.
Broadly, the AC50 is the concentration giving half of the maximal activity seen. Turning to `C=CCOC(=O)c1ccccc1C(=O)OCC=C`, the AC50 was 43.7 µM (active) in [3], 44.1 µM (active) in experiment [4] and 27.5 µM (active) in experiment [5]. Besides, the compound was called inactive in experiment [3], in [4], in [5], in [6], in experiment [7] and in experiment [8]. Moreover, the compound was classed as inactive in experiment [9], in [10], in experiment [11], in experiment [12], in experiment [13] and in experiment [14]. For the same compound, the call in [15] and in experiment [16] was inactive.
Consider `O=C(OCCCCCOC(=O)c1ccccc1)c1ccccc1`, for which the result in experiment [2], in [17], in experiment [15], in experiment [16], in experiment [18] and in [19] was inactive. Moreover, in experiment [20], the outcome was inactive.
For `NC(=O)Cn1c(=O)cc(CCN2CCN(c3nccc4sccc34)CC2)c2ccc(F)cc21`, the outcome in experiment [1] and in experiment [2] was inactive.
As for `O=C(N[C@@H](Cc1ccccc1)[C@@H](O)C(=O)N1C[C@@H](O)[C@@H](O)C1)c1cc2cc(Cl)ccc2[nH]1`, the result in [2] was inactive.
For `CCc1c(C(=O)NN2CCCCC2)nn(-c2ccc(Cl)cc2Cl)c1-c1ccc(Br)cc1`, in experiment [2], the result was inactive.
Still for that read-out and setting: in the case of `CN[C@H]1CC[C@@H](c2ccc(Cl)c(Cl)c2)c2ccc(S(N)(=O)=O)cc21` it was “inactive”.
With `CC(=O)C(C)=CC1C(C)=CCCC1(C)C` (stereo unspecified), the concentration at half-maximal activity (AC50) in experiment [3] is 64.4 µM (active); in experiment [4] it was 146 µM (active) and 25.2 µM (active); in [5], 8.16 µM (active) and 12.9 µM (active). Also, the compound was classed as inactive in experiment [3], in experiment [7], in experiment [8], in experiment [9], in [10] and in [11]. For the same compound, the call in experiment [13] was inactive.
